# Source: PubChem BioAssay
# Rows were chosen to be rich in hits. Some 4.2% of all compounds tested hit in one or more screens of this group.
# VDR inh: inhibitors of human vitamin D receptor | VDR-SRC2-3 peptide fluorescence polarization, 2 h | Potency, µM, for inactives: max response, negative = inhibition, most hits filed as inhibitors | 400,000 tested, 0.93% active | AID 504847
# Target sequence (P11473 whole entry, looked up): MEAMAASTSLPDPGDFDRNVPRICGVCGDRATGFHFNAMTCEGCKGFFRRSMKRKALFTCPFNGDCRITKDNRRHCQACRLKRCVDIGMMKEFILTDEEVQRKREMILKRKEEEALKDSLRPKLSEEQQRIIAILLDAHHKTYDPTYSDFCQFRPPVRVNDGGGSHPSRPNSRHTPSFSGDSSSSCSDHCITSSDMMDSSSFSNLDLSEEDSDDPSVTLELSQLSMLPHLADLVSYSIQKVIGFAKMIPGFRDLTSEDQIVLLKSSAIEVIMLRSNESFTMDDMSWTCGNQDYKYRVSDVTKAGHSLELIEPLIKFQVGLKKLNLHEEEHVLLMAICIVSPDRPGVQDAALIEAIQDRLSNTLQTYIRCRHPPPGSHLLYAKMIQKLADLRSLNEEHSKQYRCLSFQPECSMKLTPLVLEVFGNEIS
#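 Signal is fluorescence polarization, reporting how far test compounds block the interaction of VDR with the SRC2-3 coregulator peptide after a 2 h room-temperature incubation.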
# 12-LOX inh: blocks human arachidonate 12S-lipoxygenase; AID 1671190; P18054; 580,000 tested, 1.1% active; purified 12hLO, xylenol orange hydroperoxide absorbance; Potency, µM (doses to about 108 µM), for inactives: at the top dose activity change, negative = inhibition, most hits filed as inhibitors
#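 Purified human 12hLO (150 nM final) in 25 mM Hepes, 0.01% Triton X-100, pH 7.0 was preincubated 15 min at room temperature with compound. Then 40 uM arachidonic acid was added, 30 min. Hydroperoxide was read by Fe-XO absorbance ratio 573/405 nm.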
# Sfp PPTase inh: Sfp phosphopantetheinyl transferase inhibition; Potency, µM, for inactives: largest response in the series, negative = inhibition, usual class: inhibitors; 310,000 tested, 3.5% active; Biochemical Sfp PPTase activity, qHTS;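 note: the enzyme is Sfp with the accession as filed and its product quenches rhodamine fluorescence; 0% = enzyme reaction without inhibitor and -100% = no enzyme wells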
#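 After 15 min at room temperature with compound, 15 nM Sfp received 5 uM rhodamine-CoA plus 12.5 uM BHQ-2-ybbR (50 mM Hepes pH 7.6, 10 mM MgCl2). Rate came from the fluorescence difference over 30 min, ex 525/em 598 nm.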
# PLK1 PBD block: PLK1 (human) polo-box domain binding inhibition; P53350; Plk1 PBD binding of FITC phosphopeptide, fluorescence polarization; Potency, µM, for the others: max response, negative = inhibition, actives largely listed as inhibitors; 360,000 tested, 2.8% active; note: series mostly up to about 57 µM; nearly all actives have a fitted effect of over 65% in size
# Active calls of the source: *; ? = inconclusive; · = not tested or not shown; [ ] = dose if it differs, or a comment. Calls come from the whole dose curve; as a rule, active = well fitted curve in the direction sought with a large enough effect; inconclusive = small, poorly fitted or top-dose-only effect, or another doubt; inactive = no such curve, though single readings can be large; an effect the other way counts as inactive or inconclusive. Unless noted, % is set by controls: 0 for no effect and ±100 for the full control effect; potency is the fitted concentration of half-maximal effect.
SMILES,VDR inh,12-LOX inh,Sfp PPTase inh,PLK1 PBD block
CCn1c(SCC(=O)NNC(=O)c2ccc(OC)cc2)nnc1C1CC1,4%,81%,3%,3%
Oc1c(Cl)cccc1C=Nc1cc(C(F)(F)F)ccc1N1CCCC1,-29%,-28%,?,12µM*
CCOc1cc(/C=C2\C(=O)N(Cc3ccc(C)cc3)C(C)=C2C(=O)OC)ccc1O,?,-28%,18µM*,1%
COc1ccc2nc3cccc(OC)c3nc2c1,-18%,-28%,-85%,?
COC(=O)c1ccc(-n2c(CCC(=O)O)ccc2-c2ccccc2)cc1,17%,·,?,-26%
Cc1cccc2c1c(N=NC(N)=S)c(O)n2C1OC(CO)C(O)C(O)C1O (stereo not given),-10%,0%,50µM*,-15%
COc1ccc(S(=O)(=O)CCC(=O)N2c3ccccc3CC2C)cc1 (stereo not given),10%,?,7%,-15%
CCCC(=O)Oc1c(Sc2ccc(Cl)cc2)c(C)nn1-c1ccccc1,50µM*,45µM*,·,·
Cc1ccc(Cn2cccc(NS(C)(=O)=O)c2=O)cc1,-16%,7.1µM*,-5%,-28%
COc1ccc(Cc2nc(C(=O)Nc3ccccc3)cs2)cc1,-5%,27%,-2%,-10%
CC(C)C[C@H]1CCC[C@H](CC(C)C)[N+]1(C)C,·,14µM*,·,·
Nc1n[nH]c(=S)n1-c1ccc(Cl)cc1,?,?,16µM*,12µM*
S=c1nc[nH]c2c1ncn2C1CCCO1 (stereo not given),?,?,4µM*,27µM*
CCCCCCCCCCCCCCCC[N+](C)(C)Cc1ccc(F)cc1,13%,45µM*,·,?
Cc1ccc(C(=O)C2=C(O)C(=O)N(Cc3ccco3)C2c2cccc(Br)c2)o1 (stereo not given),-15%,?,56µM*,-18%
S=c1nc(-c2cc(Cl)cc(Cl)c2)[nH][nH]1,-20%,?,40µM*,24µM*
O=c1cc(CN2CCN(Cc3ccccc3)CC2)c2ccc(O)c(O)c2o1,7%,?,79µM*,-7%
O=c1c(C(c2ccc(Br)cc2)c2c(O)nc3n(c2=O)CCCS3)c(O)nc2n1CCCS2,-15%,0%,?,?
CC12CCC(=O)N1C(C(=O)N1CCN(S(=O)(=O)c3ccc(Br)cc3Cl)CC1)CS2 (stereo not given),15%,-27%,·,6%
COc1ccc(CCNC(=O)C2CCCN(C(=O)c3ccc(Cl)cc3)C2)cc1 (stereo not given),-3%,-15%,19%,-14%
Cn1c(=S)ccc2ccccc21,-26%,?,45µM*,27µM*
O=C(Cn1cccc1C(=O)c1ccccc1)NCc1ccc(Cl)cc1,-33%,-14%,7%,-4%
COc1ccccc1CN1CC(C(=O)NCCN2CCNC2=O)CCC1=O (stereo not given),-11%,5%,14%,-11%
CCOC(=O)C1=C(C)N(c2ccc(OC)cc2)C(=O)/C1=C\c1ccc(O)c(OCC)c1,?,?,20µM*,-14%
CCCC(=O)Nc1ccc(NC(=O)CCc2ccccc2)cn1,-17%,-60%,10%,3µM*
SMILES,VDR inh,12-LOX inh,Sfp PPTase inh,PLK1 PBD block
CCO/C=C1/C(=O)N(CC)c2ccccc21,-17%,-13%,12%,15µM*
CCCOc1cccc(C(=O)NC(=S)Nc2cccc(C(F)(F)F)c2)c1,5%,?,4%,-3%
CCOc1ccc(OCCn2c(=S)[nH]c3ccccc32)cc1,?,?,-83%,13µM*
Cc1cccc(NC(=O)CCS(=O)(=O)c2ccc3c(c2)NC(=O)CS3)n1,?,-4%,11%,30µM*
CC1CCCCC1NC(=S)NCc1ccccc1 (stereo not given),·,-72%,·,·
N[C@H](C(=O)O)C1C(C(=O)O)C1C(=O)O (stereo not given in full),-3%,-1%,50µM*,·
Cc1ccc(S(=O)(=O)SC/C=C/CSS(=O)(=O)c2ccc(C)cc2)cc1,45µM*,0.71µM*,·,2.7µM*
COc1cc(NC(=O)c2ccc(COCC(F)(F)F)cc2)cc(OC)c1OC,-17%,22%,11%,4.7µM*
CC(C)(C)c1cc(CCC(=O)NCc2ccccn2)cc(C(C)(C)C)c1O,15%,-3%,7%,-1%
CC(=O)N1CCOc2ccc(S(=O)(=O)NCCc3ccc(Cl)cc3)cc21,-15%,-12%,4%,-20%
O[C@@H]1CO[C@H]2[C@@H]1OC[C@@H]2n1nnnc1-c1ccc(-c2ccccc2)cc1,·,-2%[176 µM],·,·
O=C(NCCSCc1ccc(Cl)cc1)C1CCN(S(=O)(=O)Cc2ccccc2)CC1,2%,-18%,·,·
COC(=O)c1ccccc1S(=O)(=O)C(C)(C)C,?,-1%,3%,24µM*
CC(CCC(=O)Nc1nncs1)C(=O)O (stereo not given),-18%,0%,13%,0%
Cn1cc(/C=N/NC(=O)c2cc3cc(Br)ccc3o2)c2ccccc21,-26%,0%,-5%,5%
COc1ccc(OC)c(CNc2c(C=O)c(=O)[nH]c3ccccc23)c1,-6%,-7%,9%,-3%
O=C(c1ccco1)N1CCN(CCOCCOc2cccc3ccccc23)CC1,20%,?,11%,-3%
O=S(=O)(Nc1ccc(-c2csc(-c3ccccc3)n2)cc1)c1ccc(F)cc1,5%,?,18%,-2%
O=C(NCC1(COc2ccc(C(F)(F)F)cn2)C[C@@H](O)[C@@H](O)C1)c1cccnc1 (stereo not given in full),·,79%,·,·
COC(=O)c1cc(OC)c(OC)cc1NC(=O)CCCCCN1C(=O)CCC1=O,-4%,?,8%,30µM*
COc1cc(OC)c(-c2c3cc(O)c(=O)cc-3oc3cc(O)c(O)cc23)cc1OC,-15%,?,16µM*,-57%
CCOc1ccc(CCNS(=O)(=O)c2ccc3c(c2)oc(=O)n3C)cc1OCC,-11%,19%,4%,7%
CCOc1cc(/C=C2\SC(=S)N(C(C(=O)O)c3ccccc3)C2=O)ccc1O (stereo not given),-20%,?,40µM*,-18%
Cc1ccc(CNC(=O)C2CCCN2C(=O)Nc2ccc(F)cc2)cc1 (stereo not given),13%,-9%,11%,6%
COc1ccc(-c2ccc(SCC(=O)N3CCN(c4ccccc4)CC3)nn2)cc1,-11%,44%,19%,-12%
CCOC(=O)c1cc2c(=O)n3ccccc3nc2n(Cc2ccco2)c1=NC(=O)c1ccc(Br)cc1,89µM*,?,·,·
Cc1cc(C)c(C(=O)CSc2nnc(N)s2)cc1C,?,21%,6%,9.5µM*
